Bioassay records as filed in PubChem BioAssay.
Sampled rows, rich in hits. Any-hit rate of the full collection: about 17%.
HepG2 tox: kills HepG2 cells in TGF-b inhibitor counter-screen. HepG2 CAGA-GFP viability, ATP luminescence, 18 h. Potency, µM (series often up to 46.1 µM), for inactives: at the highest dose activity change, negative = cytotoxicity, hits mostly cytotoxic. hit rate 0.76% among 410,000. AID 588856
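CellTiter-Glo luminescence gave cytotoxicity after 18 hours at 37 degrees C. The cells were HepG2 CAGA-GFP in 1% FBS DMEM, stimulated with 500 pg/mL TGF-beta after compound addition. %Activity was normalised to no-cell wells (complete cell-killing) and DMSO (no toxicity), and curves were fitted and classified.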
TGFb SMAD3 inh: TGF-b pathway inhibition | HepG2 CAGA-GFP TGF-b/SMAD3 reporter, GFP fluorescence, 18 h; TGF-beta stimulated, 500 pg/mL final | Potency, µM (titrated, usually from 46.1 µM), for inactives: at the top dose activity, negative = inhibition, most hits filed as inhibitors | hit rate 1.2% among 410,000; note: % is set by controls: 0 for no effect and ±100 for the full control effect; nearly all actives have a fitted effect of over 65% in size
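HEPG2 CAGA-GFP cells (1000/well, DMEM with 1% FBS) were pre-incubated 2 h at 37 degrees C, given compound by pin tool, then stimulated with TGF-beta at 500 pg/mL final for 18 h before per-cell GFP fluorescence imaging.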
HT1080-NT tox: kills 2HG-producing HT-1080-NT fibrosarcoma cells; AID 686970; hit rate 1.6% among 360,000; Potency, µM (series often up to 46.1 µM), for inactives: at the top dose activity, negative = less viability, hits mostly cytotoxic; HT-1080-NT fibrosarcoma viability, CellTiter-Glo ATP luminescence, 48 h;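 note: NT is the 2HG producing partner of a matched IDH1 knockdown line; 0% = DMSO-treated cells and -100% = media-only wells without cells; nearly all actives have a fitted effect of over 55% in size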
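HT-1080-NT; 750 cells/well; 5% FBS RPMI; 48 h compound, 37 degrees C; CellTiter-Glo luminescence; curve fitting and curve-class assignment.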
DT40 TDP1 CPT: growth inhibition of DT40 Tdp1-/-;hTDP1 cells with camptothecin (screen for TDP1 inhibitors) | Potency, µM (series often up to 46.2 µM), for inactives: at the top dose activity change, negative = growth inhibition, most hits filed as inhibitors | chicken DT40 Tdp1-/-;hTDP1 cells + 20 nM CPT, ATP luminescence, 48 h | AID 686979 | hit rate 12% among 420,000; note: % is set by controls: 0 for no effect and ±100 for the full control effect; nearly all actives have a fitted effect of over 55% in size
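Cell growth measured by CellTiter-Glo luminescence after a minimum 48 h, 37 C compound exposure with 20 nM CPT in Tdp1-knockout DT40 cells stably expressing hTDP1, seeded 400/well; qHTS titration format.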
TDP1 cell noCPT: qHTS for Inhibitors of human tyrosyl-DNA phosphodiesterase 1 (TDP1): qHTS in cells in absence of CPT; DT40 Tdp1-/- hTDP1 cells, no CPT, ATP luminescence, 48 h; Potency, µM (series often up to 46.2 µM), without a hit: at the top dose activity change, negative = growth inhibition, hits mostly inhibitors; hit rate 15% among 420,000; AID 686978, 2013; note: % is set by controls: 0 for no effect and ±100 for the full control effect; nearly all actives have a fitted effect of over 55% in size
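Stably hTDP1-transfected Tdp1-null chicken DT40 cells were treated with library compounds minus camptothecin and grown for at least 48 hr at 37 °C, after which cellular ATP was quantified by luminescence.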
HT1080 IDH1KD tx: toxicity to HT-1080 IDH1 knockdown cells (counter line); HT-1080 IDH1 knockdown viability, ATP luminescence, 48 h; Potency, µM (titrated, usually from 46.1 µM), for the others: at the highest dose activity, negative = toxicity, most hits filed as cytotoxic; hit rate 2% among 360,000; AID 686971;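 note: 0% = DMSO wells and -100% = cell-free medium wells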
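In this qHTS, HT-1080 cells depleted of IDH1 are exposed for 48 h at 37 °C to compound titrations. Toxicity is scored from CellTiter-Glo luminescence, with DMSO as full viability and medium alone as none.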
Active calls of the source: *; ? = inconclusive; . = no result given. Calls come from the whole dose curve; as a rule, active = well fitted curve in the direction sought with a large enough effect; inconclusive = small, poorly fitted or top-dose-only effect, or another doubt; inactive = no such curve, though single readings can be large; an effect the other way counts as inactive or inconclusive. Potency is the fitted concentration of half-maximal effect.

SMILES	HepG2 tox	TGFb SMAD3 inh	HT1080-NT tox	DT40 TDP1 CPT	TDP1 cell noCPT	HT1080 IDH1KD tx
O=C(N/N=C/c1cccc([N+](=O)[O-])c1)c1c[nH]c2ccccc12	-26.5%	-9.3%	-13.8%	-15.6%	?	-6.8%
N#CC1=C(Nc2ccccc2Cl)SC2(CCCC2)NC1=O	-14.7%	?	1.7%	16.4µM*	18.4µM*	?
CCCCN(C)S(=O)(=O)c1ccc(C(=O)Nc2sc3c(c2C(=O)OCC)CCN(C(C)C)C3)cc1	-55.2%	35.8%	.	8.2µM*	5.8µM*	.
CCCCCCNCc1c(F)cccc1Cl	-13.7%	-8.4%	16.9%	0.3%	-19.4%	4.9%
CC(C)(C)OC(=O)NCc1ccc(CNC(=O)c2ncn(Cc3ccccc3)c2C(=O)NCc2ccc(CNC(=O)OC(C)(C)C)cc2)cc1	-13.9%	?	10.7%	-14.6%	-2.9%	13.7%
O=C(COC(=O)c1ccccc1SCC(=O)NC1CCS(=O)(=O)C1)NC1CCS(=O)(=O)C1 (stereo unspecified)	-2.4%	-12.1%	3.1%	6.5%	27.6%	4.2%
CC(=NNC(=O)c1ccncc1)c1cccc(Cl)c1	11.5%	-3.1%	10.0%	8.7%	-19.8%	6.2%
Cn1c(=O)c2c(nc(NCCO)n2C)n(C)c1=O	-1.8%	-13.4%	?	-8.8%	-10.6%	15.6%
CCN(CC)CCNC(=O)C1CCN(c2cc(C)nc3c(-c4ccc(Cl)cc4)c(C)nn23)CC1	-15.3%	-10.9%	.	3.66µM*	4.11µM*	.
O=C(CN1c2ccccc2Sc2ccccc21)N/N=C/c1ccc([N+](=O)[O-])cc1	0.0%	0.0%	-14.2%	?	20.6µM*	-1.1%
CCCN1CCN(C(=O)c2ccc(F)c(S(=O)(=O)N3CCOCC3)c2)CC1	-1.8%	9.9%	8.2%	13.9%	0.5%	-1.3%
O=C(O)c1ccc(Sc2nnc(-c3cccc(Br)c3)o2)c([N+](=O)[O-])c1	-4.8%	-2.2%	16.1%	3.7%	2.1%	0.1%
CC(=O)Nc1ccc(C(=O)N2CCCCC2c2cc(C(=O)Nc3cccc(C#N)c3)no2)cc1 (stereo unspecified)	-1.1%	7.3%	5.0%	?	?	0.9%
O=C(NNC1=Nc2ccccc2SC1)c1ccc(Cl)cc1	7.0%	-6.2%	?	6.51µM*	11.6µM*	?
CCOC(=O)N1CCN(S(=O)(=O)c2ccc(OCC)c3ccccc23)CC1	-22.3%	?	-6.7%	16.4µM*	23.1µM*	?
CCCCCCNC(=O)CCCCCNS(=O)(=O)c1ccc(OC)cc1	-10.4%	-3.1%	-2.8%	18.4µM*	?	-2.1%
Cc1ccc(S(=O)(=O)NN=C2C3CC4CC(C3)CC2C4)cc1	-12.4%	-3.5%	-1.0%	7.4%	0.6%	7.6%
CCOC(=O)C(=CNc1ccc2c(c1)c1ccccc1n2CC)C(=O)OCC	-18.9%	?	-15.6%	14.6µM*	8.2µM*	-11.5%
COc1ccc(C(c2nnnn2CC2CCCO2)N2CCN(c3cccc(C)c3C)CC2)cc1 (stereo unspecified)	-5.4%	-7.3%	-13.3%	?	18.4µM*	-15.5%
NC(=O)c1cc(NC(=O)CCNS(=O)(=O)c2cccc(C(F)(F)F)c2)cc(C(N)=O)c1	2.3%	0.1%	5.3%	8.7%	10.4%	6.3%
